Eight compounds from PubChem BioAssay (Tox21) can be followed below.

Unmarked numbers belong to inactive results. Records with an inconclusive call do not appear. Calls of active or inactive are those of the source. Unless noted, calls follow the shape of the full dose curve.

The nature of experiment [1]: Nuclear factor erythroid 2-related factor 2/antioxidant responsive element (Nrf2/ARE) small molecule agonists: qHTS cell viability counter screen in human keratinocytes (AID 1919968; active = well fitted curve in the direction sought with a large enough effect in the repeat runs; an effect the other way counts as inactive or inconclusive; also: nearly all actives have a fitted effect of over 55% in size; also: potency is read from the fitted curve at half-maximal effect). Put shortly: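 Seed 1,500 KeratinoSens cells per well, then incubate 5 h at 37 C/5% CO2. Add compounds in DMSO and incubate 23 h. Add CellTiter-Fluor, wait 1 h and read fluorescence.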

Experiment [2] in a line: Nuclear factor erythroid 2-related factor 2/antioxidant responsive element (Nrf2/ARE) small molecule agonists: luciferase reporter gene qHTS assay in human keratinocytes (AID 1919969). Also: nearly all actives have a fitted effect of over 35% in size. Also: potency is read from the fitted curve at half-maximal effect.
Experiment [3] concerns the target Gonadotropin-releasing hormone receptor (Homo sapiens) (UniProt P30968). As to the kind of experiment: Human gonadotropin-releasing hormone receptor (GnRHR) small molecule agonists, calcium flux assay in GnRHR-HEK293 cells (AID 1920063). Also: nearly all actives have a fitted effect of over 35% in size. Put shortly: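 Cells: HEK293 stably expressing human GnRHR. Steps: overnight (18 h) culture, 1 h calcium dye loading at 37 C, compound addition, kinetic fluorescence read at 480/540 nm. Each compound tested at 15 concentrations in triplicate.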

Experiment [4] deals with KiSS-1 receptor (Homo sapiens) (UniProt Q969F8). Kind of experiment: Human kisspeptin (KISS1R) small molecule agonists, calcium flux assay in KISS1R-HEK293 cells (AID 1920064; active = well fitted curve in the direction sought with a large enough effect in the repeat runs; an effect the other way counts as inactive or inconclusive). Put shortly:
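Cells plated and incubated 18 h; dye added, 1 h at 37 C; compounds in DMSO pinned in; signal read at 480/540 nm every second for 3 min. Each compound tested at 15 concentrations in triplicate.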

Experiment [5] is described as follows: p53 small molecule agonists, cell-based qHTS assay with human liver microsomes (AID 1963577).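 Also: p53 response element beta-lactamase reporter cells with liver microsomes plus NADPH.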 Put shortly:
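With metabolic activation: human liver microsomes (0.5 mg/mL final) plus NADPH (0.5 mg/mL final) added alongside compounds to p53RE-bla cells; 16 h 37 C exposure; beta-lactamase read by LiveBLAzer fluorescence.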

Experiment [6] is described as follows: p53 small molecule agonists, cell-based qHTS assay with rat liver microsomes (AID 1963578). The gist of the method:
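Metabolic activation by rat liver microsomes and NADPH, each 0.5 mg/mL final, added right after compounds to p53RE-bla reporter cells (4,000/well, plated 5 h earlier). 16 h at 37 C, then LiveBLAzer substrate for 2 h at room temperature in the dark; fluorescence read-out.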

The nature of experiment [7]: p53 small molecule agonists, cell-based qHTS assay with human liver microsomes: qHTS cell viability counter screen (AID 1963579). Also: nearly all actives have a fitted effect of over 45% in size. The gist of the method:
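Metabolic activation used human liver microsomes and NADPH, both 0.5 mg/mL final, over 16 hours at 37 C on p53RE-bla cells (4,000/well). Cytotoxicity measured by CellTiter-Glo luminescence, 30 min at room temperature.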

Experiment [8] in a line: p53 small molecule agonists, cell-based qHTS assay with rat liver microsomes: qHTS cell viability counter screen (AID 1963580). Also: nearly all actives have a fitted effect of over 45% in size. The gist of the method:
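Intracellular ATP, by CellTiter-Glo luminescence, defines viability. HCT-116 p53RE-bla cells, 4,000 per well, were compound-treated in the presence of rat liver microsomes and NADPH for 16 h at 37 C.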

A short description of experiment [9]: p53 small molecule agonists, cell-based qHTS assay: qHTS cell viability counter screen (AID 1963581). Also: nearly all actives have a fitted effect of over 45% in size. The gist of the method:
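Cells: HCT-116 with p53 response element-driven beta-lactamase. Treatment: 16 h, 37 C, compounds in DMSO. Read: CellTiter-Glo luminescence after 30 min RT.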

Experiment [10] is described as follows: p53 small molecule agonists, cell-based qHTS assay (AID 1963582; active = well fitted activation curve with a large enough effect in the signal ratio in the repeat runs, not every such curve was filed as active; the % refers to the signal ratio; also: potency is read from the fitted curve at half-maximal effect). Put shortly:
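Quantitative HTS in p53RE-bla cells: after a 5 h settling period, compounds delivered in DMSO were left on cells for 16 h at 37 C, and reporter induction was measured as fluorescence following 2 h substrate loading.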

Experiment [11] in a line: cAMP Responsive Elements (CRE) small molecule agonists, cell-based qHTS assay (AID 1963590). Put shortly: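 Agonist mode qHTS in CRE-bla HEK 293T cells: compounds dosed from DMSO for 3 h at 37 C/5% CO2, followed by LiveBLAzer B/G FRET substrate for 2 h at room temperature.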
Experiment [12] can be described thus: cAMP Responsive Elements (CRE) small molecule antagonists, cell-based qHTS assay (AID 1963591; active = well fitted inhibition curve with a large enough effect in the signal ratio in the repeat runs, not every such curve was filed as active; the % refers to the signal ratio). Put shortly: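 Antagonist mode: test compounds are co-incubated with the adenylyl cyclase activator NKH477 (0.25 uM final) on CRE-bla HEK293T cells for 3 h at 37 °C, followed by LiveBLAzer substrate loading.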
The target in experiment [13] is Beta-2 adrenergic receptor (Homo sapiens) (UniProt P07550). Kind of experiment: Adrenergic beta2 receptor (ADRB2) small molecule antagonists, cell-based qHTS assay (AID 1963592). Also: series mostly up to about 92 µM; nearly all actives have a fitted effect of over 50% in size. Put shortly:
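Cells (CHO, stable ADRB2 overexpression) incubated 18-20hr at 37C; compounds added from DMSO; agonist mix (1nM isoproterenol, 100uM IBMX, 25uM Ro-20-1724) added; 0.5hr RT; d2-cAMP and anti-cAMP-cryptate added; 1hr RT; 665/615 nm read.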

Experiment [14] deals with D(2) dopamine receptor (Homo sapiens) (UniProt P14416). As to the kind of experiment: Dopamine D2 receptor (DRD2) small molecule agonists, cell-based qHTS assay (AID 1963594). Also: nearly all actives have a fitted effect of over 35% in size. Put shortly:
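cAMP accumulation in DRD2-HEK293 cells measured by HTRF after 1 h detection; compounds added 10 min before NKH477 (200nM […]) forskolin-analogue stimulation, 30 min at room temperature, with Ro20-1724 present at 0.1 mM final.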

Experiment [15] has the same target. Kind of experiment: Dopamine D2 receptor (DRD2) small molecule antagonists, cell-based qHTS assay (AID 1963595; active = well fitted inhibition curve with a large enough effect in the signal ratio in the repeat runs, with a control signal flat; the % refers to the signal ratio). Put shortly:
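DRD2-HEK293; 0.1 mM Ro20-1724; cpd 10 min RT; NKH477 200 nM + quinpirole 12 nM, 30 min RT; HTRF cAMP (cAMP-d2/anti-cAMP cryptate), 665/620 nm ratio after 1 h.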

In experiment [16] the target is 5-hydroxytryptamine receptor 2A (Homo sapiens) (UniProt P28223). As to the kind of experiment: 5-hydroxytryptamine receptor 2A (HTR2A) small molecule agonists, cell-based qHTS assay (AID 1963587). Also: nearly all actives have a fitted effect of over 30% in size. Put shortly: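 Kinetic calcium-flux fluorescence (2 min, 1 sec intervals) after compound addition in agonist mode. HTR2A-CHO cells were cultured 18 h, then dye-loaded 1 h at 37 C.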
Chain of 5-hydroxytryptamine receptor 2A (Homo sapiens) (P28223 whole entry, looked up): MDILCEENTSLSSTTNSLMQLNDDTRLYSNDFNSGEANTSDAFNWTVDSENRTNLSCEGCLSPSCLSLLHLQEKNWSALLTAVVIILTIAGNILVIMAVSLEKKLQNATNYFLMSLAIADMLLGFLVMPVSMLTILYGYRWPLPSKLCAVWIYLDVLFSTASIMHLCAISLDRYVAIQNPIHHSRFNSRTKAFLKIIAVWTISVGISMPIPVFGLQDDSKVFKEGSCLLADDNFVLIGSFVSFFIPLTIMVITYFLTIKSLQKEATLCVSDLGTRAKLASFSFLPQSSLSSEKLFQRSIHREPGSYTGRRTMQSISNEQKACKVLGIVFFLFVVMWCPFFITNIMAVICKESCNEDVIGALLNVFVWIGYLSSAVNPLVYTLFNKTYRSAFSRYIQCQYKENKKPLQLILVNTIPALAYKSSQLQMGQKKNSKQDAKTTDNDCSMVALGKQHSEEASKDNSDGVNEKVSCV

The target of experiment [17] is Muscarinic acetylcholine receptor M1 (Homo sapiens) (UniProt P11229). As to the kind of experiment: Cholinergic receptor muscarinic 1 (CHRM1) small molecule antagonists, cell-based qHTS assay (AID 1963588). Also: nearly all actives have a fitted effect of over 40% in size. The gist of the method:
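CHRM1-CHO calcium-flux assay, antagonist mode. Cells were seeded 18 h, dye-loaded 1 h at 37 C and given compound for 5 min at RT, then acetylcholine was added at 50nM. FDSS fluorescence was read 3 min; 15 concentrations, three runs.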

The target is the same in experiment [18]. Kind of experiment: Cholinergic receptor muscarinic 1 (CHRM1) small molecule agonists, cell-based qHTS assay (AID 1963589). Also: nearly all actives have a fitted effect of over 35% in size. Put shortly:
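Agonist-mode qHTS in CHO cells stably carrying human muscarinic M1. Intracellular calcium is tracked by fluorescence every second after compound transfer; each compound runs at 15 concentrations in three independent runs.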

The target in experiment [19] is 5-hydroxytryptamine receptor 2A (Homo sapiens) (UniProt P28223). As to the kind of experiment: 5-hydroxytryptamine receptor 2A (HTR2A) small molecule antagonists, cell-based qHTS assay (AID 1963586). Also: nearly all actives have a fitted effect of over 45% in size. The gist of the method:
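Antagonist-mode intracellular calcium assay: DOI (4 nM) added after 5 min compound pre-incubation at room temperature to dye-loaded HTR2A-CHO cells. Fluorescence followed for 3 min, sampled every second.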

Chain of Beta-2 adrenergic receptor (Homo sapiens) (P07550 whole entry, looked up): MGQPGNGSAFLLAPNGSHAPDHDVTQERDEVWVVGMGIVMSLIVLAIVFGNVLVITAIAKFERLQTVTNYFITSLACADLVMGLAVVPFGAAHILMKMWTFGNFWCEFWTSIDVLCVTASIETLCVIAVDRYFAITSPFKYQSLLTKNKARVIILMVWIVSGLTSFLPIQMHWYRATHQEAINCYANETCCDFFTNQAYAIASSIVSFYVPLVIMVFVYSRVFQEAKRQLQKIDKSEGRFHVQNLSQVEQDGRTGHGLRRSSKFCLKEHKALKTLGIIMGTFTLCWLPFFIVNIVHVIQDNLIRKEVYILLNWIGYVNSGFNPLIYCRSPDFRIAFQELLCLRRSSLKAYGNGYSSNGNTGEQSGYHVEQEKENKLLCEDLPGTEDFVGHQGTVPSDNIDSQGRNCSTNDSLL
Chain of D(2) dopamine receptor (Homo sapiens) (P14416 whole entry, looked up): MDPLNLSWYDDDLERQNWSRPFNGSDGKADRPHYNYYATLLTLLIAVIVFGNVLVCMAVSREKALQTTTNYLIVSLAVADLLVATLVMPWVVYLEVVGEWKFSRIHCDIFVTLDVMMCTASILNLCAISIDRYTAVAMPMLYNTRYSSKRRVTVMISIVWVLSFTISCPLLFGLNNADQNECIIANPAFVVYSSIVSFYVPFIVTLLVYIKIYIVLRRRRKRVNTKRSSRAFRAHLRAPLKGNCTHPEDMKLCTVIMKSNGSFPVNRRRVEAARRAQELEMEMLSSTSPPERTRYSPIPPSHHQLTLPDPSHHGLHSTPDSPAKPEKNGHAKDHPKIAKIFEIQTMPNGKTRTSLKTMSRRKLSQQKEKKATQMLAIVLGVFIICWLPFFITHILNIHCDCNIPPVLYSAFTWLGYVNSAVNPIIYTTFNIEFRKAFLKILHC
Chain of Gonadotropin-releasing hormone receptor (Homo sapiens) (P30968 whole entry, looked up): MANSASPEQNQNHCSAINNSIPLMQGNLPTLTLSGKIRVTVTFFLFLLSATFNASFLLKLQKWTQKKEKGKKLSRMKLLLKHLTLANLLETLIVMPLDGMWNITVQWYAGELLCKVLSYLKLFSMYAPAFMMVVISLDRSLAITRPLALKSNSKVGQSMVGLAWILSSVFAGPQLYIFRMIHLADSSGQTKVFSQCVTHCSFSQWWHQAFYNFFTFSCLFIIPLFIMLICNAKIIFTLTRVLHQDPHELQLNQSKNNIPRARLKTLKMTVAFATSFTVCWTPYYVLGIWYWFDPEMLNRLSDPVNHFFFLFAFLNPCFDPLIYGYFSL
Chain of Muscarinic acetylcholine receptor M1 (Homo sapiens) (P11229 whole entry, looked up): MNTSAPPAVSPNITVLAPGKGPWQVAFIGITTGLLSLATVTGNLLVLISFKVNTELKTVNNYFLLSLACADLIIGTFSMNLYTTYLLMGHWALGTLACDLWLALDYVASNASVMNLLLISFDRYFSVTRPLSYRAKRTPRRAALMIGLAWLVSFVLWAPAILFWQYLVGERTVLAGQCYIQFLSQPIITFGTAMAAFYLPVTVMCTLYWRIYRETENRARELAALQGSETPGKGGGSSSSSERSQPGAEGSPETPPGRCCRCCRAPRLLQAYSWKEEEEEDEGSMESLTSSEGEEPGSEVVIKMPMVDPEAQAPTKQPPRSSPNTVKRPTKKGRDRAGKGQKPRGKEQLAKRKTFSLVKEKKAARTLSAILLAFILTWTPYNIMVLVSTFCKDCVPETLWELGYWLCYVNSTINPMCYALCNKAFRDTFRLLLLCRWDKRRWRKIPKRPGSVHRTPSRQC
Chain of KiSS-1 receptor (Homo sapiens) (Q969F8 whole entry, looked up): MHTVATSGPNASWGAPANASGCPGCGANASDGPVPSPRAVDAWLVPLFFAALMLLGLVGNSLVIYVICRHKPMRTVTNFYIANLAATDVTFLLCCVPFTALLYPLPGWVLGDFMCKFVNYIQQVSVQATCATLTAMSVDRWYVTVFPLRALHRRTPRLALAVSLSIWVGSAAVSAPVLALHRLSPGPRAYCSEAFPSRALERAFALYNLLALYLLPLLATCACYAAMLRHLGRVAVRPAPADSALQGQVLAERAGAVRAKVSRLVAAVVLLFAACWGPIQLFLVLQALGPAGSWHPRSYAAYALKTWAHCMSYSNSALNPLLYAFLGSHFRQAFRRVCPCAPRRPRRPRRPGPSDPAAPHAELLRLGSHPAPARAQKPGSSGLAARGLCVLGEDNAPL

For the compound `Cc1[nH]cnc1CN1CCc2c(c3ccccc3n2C)C1=O`, the Potency entry in experiment [1], in experiment [2], in [3], in experiment [5], in experiment [6] and in experiment [7] was “inactive” in each case. The Potency result in experiment [8], in experiment [9], in experiment [10], in [11], in experiment [12] and in experiment [13] was “inactive” each time. Also, the Potency entry in experiment [14] and in experiment [15] was “inactive” each time. Moreover, the result in [4] was inactive.

With `CC1(C)[C@H]2CC[C@]1(C)C(=O)C2`, the Potency entry in experiment [1], in experiment [3], in [5], in experiment [6], in [7] and in [8] was “inactive” in each case. Besides, the Potency entry in experiment [9], in experiment [12], in experiment [13], in [14] and in experiment [15] was “inactive” in each case. Moreover, in experiment [2], the Potency is 68.6 µM (active). Moreover, the outcome in [4] was inactive.

For the compound `CC(=O)N(CC(O)CN(C(C)=O)c1c(I)c(C(=O)NCC(O)CO)c(I)c(C(=O)NCC(O)CO)c1I)c1c(I)c(C(=O)NCC(O)CO)c(I)c(C(=O)NCC(O)CO)c1I` (stereo not given), the Potency result in experiment [1], in experiment [2], in [3], in [5], in [6] and in experiment [7] was “inactive” each time. The Potency entry in [8], in experiment [9], in experiment [10], in experiment [16], in experiment [17] and in [18] was “inactive” throughout. In addition, the Potency entry in experiment [11], in [12], in experiment [13], in [14] and in [15] was “inactive” each time. For the same compound, the outcome in [4] was inactive.

In the case of `CCOC(=O)CC`, the Potency result in experiment [1], in [2], in [3], in experiment [5], in [6] and in experiment [7] was “inactive” in each case. Moreover, the Potency result in experiment [8], in [9], in experiment [10], in experiment [16], in experiment [17] and in experiment [18] was “inactive” throughout. The Potency result in experiment [11], in experiment [12], in [13], in [14] and in experiment [15] was “inactive” throughout. Besides, the outcome in experiment [4] was inactive.

Regarding `CCN(CC)CCNC(=O)c1cc(S(C)(=O)=O)ccc1OC`, the Potency entry in experiment [1], in [2], in experiment [3], in [5], in experiment [6] and in experiment [7] was “inactive” in each case. Moreover, the Potency result in experiment [8], in experiment [9], in experiment [10], in experiment [11], in experiment [12] and in experiment [13] was “inactive” each time. The result in [4] was inactive.

For `C#CC(C)(CC)OC(=O)c1ccccc1C(=O)O` (stereo not given), the Potency entry in experiment [1], in [2], in experiment [3], in [5], in [6] and in [7] was “inactive” in each case. For the same compound, the Potency result in [9], in experiment [10], in [19], in experiment [16], in experiment [17] and in [18] was “inactive” in each case. In addition, the Potency result in [11], in [12], in experiment [13] and in [15] was “inactive” in each case. In experiment [4], the result was inactive.

As to `C[n+]1ccccc1/C=N/O`, the Potency entry in [1], in [2], in experiment [3], in [5], in [6] and in [7] was “inactive” in each case. The Potency result in experiment [8], in experiment [9], in experiment [10], in [11], in [12] and in [13] was “inactive” throughout. Further, the Potency result in [14] and in experiment [15] was “inactive” in each case. The outcome in [4] was inactive.

`N=C1N=C(N)c2ccccc21`: the Potency was 61.1 µM (active) in experiment [1], 27.3 µM (active) in experiment [2] and 36.3 µM (active) in experiment [10]. The Potency result in experiment [3], in experiment [5], in experiment [6], in experiment [7], in [9] and in experiment [19] was “inactive” in each case. Besides, the Potency entry in experiment [16], in experiment [17], in experiment [18], in experiment [12], in experiment [13] and in experiment [14] was “inactive” each time. Further, the outcome in experiment [4] was inactive.
